In the library only some 19% were active in any assay of this set; here they are far more common.
HT1080-NT tox = qHTS for induction of synthetic lethality in tumor cells producing 2HG: qHTS for the HT-1080-NT fibrosarcoma cell line | HT-1080-NT fibrosarcoma viability, CellTiter-Glo ATP luminescence, 48 h | Potency, µM (top dose mostly 46.1 µM), without a hit: top-dose activity, negative = less viability, usual class: cytotoxic | 360,000 tested, 1.6% active;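 further: NT is the 2HG producing partner of a matched IDH1 knockdown line; 0% = DMSO-treated cells and -100% = media-only wells without cells; nearly all actives have a fitted effect of over 55% in size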
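Viability by CellTiter-Glo luminescence after 48 h compound exposure at 37C of HT-1080-NT cells (750/well, RPMI, 5% FBS). % activity scaled between DMSO wells and medium-only wells, then curve-fitted and categorized by curve class.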
TDP1 cell CPT = qHTS for Inhibitors of human tyrosyl-DNA phosphodiesterase 1 (TDP1): qHTS in cells in presence of CPT; chicken DT40 Tdp1-/-;hTDP1 cells + 20 nM CPT, ATP luminescence, 48 h; Potency, µM (series often up to 46.2 µM), without a hit: top-dose activity change, negative = growth inhibition, hits mostly inhibitors; 420,000 tested, 12% active; further: nearly all actives have a fitted effect of over 55% in size
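Cell growth measured by CellTiter-Glo luminescence after a minimum 48 h, 37 C compound exposure with 20 nM CPT in Tdp1-knockout DT40 cells stably expressing hTDP1, seeded 400/well; qHTS titration format.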
KB-3-1 cytotox = qHTS assay for MDR1-selective chemotherapeutics: Primary screen using the parental adenocarcinoma cell KB-3-1 | KB-3-1 viability, CellTiter-Glo ATP luminescence, 72 h | Potency, µM (top dose mostly 46.1 µM), actives largely listed as cytotoxic | 400,000 tested, 1.4% active; further: nearly all actives have a fitted effect of over 60% in size
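Cytotoxicity in the drug-sensitive parental line KB-3-1 was scored as loss of CellTiter-Glo luminescence following 72 h incubation with compound. Values come from curve fitting of normalized concentration-response data.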
TDP1 cell noCPT = qHTS for Inhibitors of human tyrosyl-DNA phosphodiesterase 1 (TDP1): qHTS in cells in absence of CPT | 420,000 tested, 15% active | DT40 Tdp1-/- hTDP1 cells, no CPT, ATP luminescence, 48 h | Potency, µM (titrated, usually from 46.2 µM), for the others: at the top dose activity change, negative = growth inhibition, usual class: inhibitors; further: nearly all actives have a fitted effect of over 55% in size
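Growth kinetics read by CellTiter-Glo luminescence after ≥48 hr at 37 °C. Cells: DT40 Tdp1-/- stably carrying human TDP1, 400 per well, compound exposure in the absence of CPT (DMSO vehicle).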
HT1080 IDH1KD tx = qHTS for induction of synthetic lethality in tumor cells producing 2HG: qHTS for the HT-1080-IDH1KD cell line. HT-1080 IDH1 knockdown viability, ATP luminescence, 48 h. Potency, µM (titrated, usually from 46.1 µM), inactives show top-dose activity, negative = toxicity, actives largely listed as cytotoxic. 360,000 tested, 2% active. AID 686971, 2013;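 further: 0% = DMSO wells and -100% = cell-free medium wells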
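CellTiter-Glo luminescence after 48 h compound exposure at 37 degrees C of IDH1-knockdown HT-1080 cells in 5% FBS RPMI. %Activity scaled between DMSO wells and cell-free media wells, with curves fitted and assigned curve classes.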
KB-V1 cytotox = qHTS assay for MDR1-selective chemotherapeutics: Primary screen using the drug-selected MDR subline cells KB-V1 | KB-V1 MDR cells viability, CellTiter-Glo, 72 h | Potency, µM (series often up to 46.1 µM), hits mostly cytotoxic | 400,000 tested, 3.4% active; further: nearly all actives have a fitted effect of over 60% in size
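Potencies derive from concentration-effect curves fitted to normalized luminescence (CellTiter-Glo) of KB-V1 cells treated for 72 h at 37 degrees C in phenol-red-free DMEM containing 10% FBS.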
The depositor's hits bear a star; [ ] = another dose, or the depositor's remark. The call rests on the fitted dose curve; in most records, active means well fitted curve in the direction sought with a large enough effect; inconclusive means small, poorly fitted or top-dose-only effect, or another doubt; inactive means no such curve, though single readings can be large; an effect the other way counts as inactive or inconclusive. Unless noted, on the % scale 0 is the no-effect control and ±100 the full control effect; potency means the concentration at half of the fitted maximal effect.

COC(=O)C1CC2(C(=O)OC)CC(C(=O)OC)(CC(C(=O)OC)C2=O)C1=O (centres undefined) was read as HT1080-NT tox -2.8%, TDP1 cell CPT 4.2%, KB-3-1 cytotox inactive, TDP1 cell noCPT -17.0%, HT1080 IDH1KD tx -7.3% and KB-V1 cytotox inactive.
`Cc1ccc(OCc2cc(C(=O)NC3CCCCC3)no2)cn1` gave HT1080-NT tox inconclusive, TDP1 cell CPT 13µM*, KB-3-1 cytotox inconclusive, TDP1 cell noCPT 8.2µM*, HT1080 IDH1KD tx 14.6µM* and KB-V1 cytotox inconclusive.
O=C(NCC1Cc2cccc(-c3cccnc3)c2O1)c1ccc2cc[nH]c2c1 (centres undefined) was read as TDP1 cell CPT 2.91µM* and TDP1 cell noCPT 25.9µM*.
Screening CCN(CC)C(=O)[C@H]1CC(CC(=O)NCCCn2ccnc2)C(=O)N2CCc3c([nH]c4ccccc34)[C@]12C (some centres undefined) returned HT1080-NT tox 4.6%, TDP1 cell CPT -8.1%, KB-3-1 cytotox inactive, TDP1 cell noCPT -14.1%, HT1080 IDH1KD tx 3.8% and KB-V1 cytotox inactive.
Cc1ccc(NC(=O)C2CCCN2S(=O)(=O)c2ccc3nc(-c4ccccc4)[nH]c3c2)cc1C (centres undefined) was read as TDP1 cell CPT inconclusive and TDP1 cell noCPT 23.1µM*.
`O=C(CN(c1ccccc1)S(=O)(=O)c1ccccc1)NCCSc1nc2ccccc2s1` gave HT1080-NT tox -5.1%, TDP1 cell CPT inconclusive, KB-3-1 cytotox inactive, TDP1 cell noCPT 18.4µM*, HT1080 IDH1KD tx -4.2% and KB-V1 cytotox inconclusive.
CC[C@@H](C(=O)n1nc(C)cc1C)[C@H](NS(=O)(=O)c1ccc(C)cc1)c1ccccc1 was read as HT1080-NT tox -24.6%, TDP1 cell CPT inconclusive, KB-3-1 cytotox inactive, TDP1 cell noCPT 20.6µM*, HT1080 IDH1KD tx -30.0% and KB-V1 cytotox inconclusive.
Screening O=C(Nc1ncc(Cc2ccccc2Cl)s1)C1CCCO1 (centres undefined) returned HT1080-NT tox inconclusive, TDP1 cell CPT -4.4%, KB-3-1 cytotox inactive, TDP1 cell noCPT inconclusive, HT1080 IDH1KD tx inconclusive and KB-V1 cytotox inconclusive.
Screening CN(CC(=O)Nc1cccc(F)c1)C(=O)c1ccc(NC2CC2)c([N+](=O)[O-])c1 returned HT1080-NT tox 0.1%, TDP1 cell CPT inconclusive, KB-3-1 cytotox inactive, TDP1 cell noCPT -25.5%, HT1080 IDH1KD tx -9.9% and KB-V1 cytotox inactive.
`CN(C)Cc1csc(NC(=O)Nc2cccc(Cl)c2)n1` gave HT1080-NT tox inconclusive, TDP1 cell CPT 25.9µM*, KB-3-1 cytotox inactive, TDP1 cell noCPT 18.4µM*, HT1080 IDH1KD tx inconclusive and KB-V1 cytotox inactive.
For Cc1ccn2c(C(=O)N/N=C\c3cccs3)c(C)nc2c1 the results were HT1080-NT tox -4.1%, TDP1 cell CPT -11.1%, KB-3-1 cytotox inactive, TDP1 cell noCPT -19.9%, HT1080 IDH1KD tx 1.4% and KB-V1 cytotox inactive.
`CCn1cc(C(=O)N2CCN(c3cccc(Cl)c3)CC2)c(=O)c2cc(S(=O)(=O)N3CCOCC3)ccc21` gave TDP1 cell CPT 12.2%, KB-3-1 cytotox inactive, TDP1 cell noCPT -18.0% and KB-V1 cytotox inactive.
Screening O=C(NCCCN1CCCC1)[C@H](CSCc1ccccc1)N1Cc2ccccc2C1=O returned HT1080-NT tox -3.8%, TDP1 cell CPT inconclusive, KB-3-1 cytotox inactive, TDP1 cell noCPT 29.1µM*, HT1080 IDH1KD tx inconclusive and KB-V1 cytotox inactive.
Cc1ccc(-c2csc(NCCn3c(C)nc4cc(C(F)(F)F)ccc43)n2)cc1 was read as HT1080-NT tox -3.9%, TDP1 cell CPT inconclusive, KB-3-1 cytotox inactive, TDP1 cell noCPT inconclusive, HT1080 IDH1KD tx -7.8% and KB-V1 cytotox inactive.
For COc1ccccc1C1CCN(C(=O)c2cccc([N+](=O)[O-])c2)CC1 the results were HT1080-NT tox -1.5%, TDP1 cell CPT inconclusive, KB-3-1 cytotox inactive, TDP1 cell noCPT 16.4µM*, HT1080 IDH1KD tx -9.0% and KB-V1 cytotox inconclusive.
`CCNc1ncc2nc(-c3cn(C)c4ccccc34)c(=O)n(Cc3cccs3)c2n1` gave TDP1 cell CPT -26.0% and TDP1 cell noCPT -7.1%.
CC(C)c1nnc(NC(=O)CCc2ccccc2)s1 was read as HT1080-NT tox -0.9%, TDP1 cell CPT 2.8%, KB-3-1 cytotox inactive, TDP1 cell noCPT 10.2%, HT1080 IDH1KD tx -4.1% and KB-V1 cytotox inactive.
For CC1(C)C[C@@H]2C[C@@](C)(CN2C(=O)c2ccccc2)C1 the results were HT1080-NT tox 0.5%, TDP1 cell CPT inconclusive, KB-3-1 cytotox inactive, TDP1 cell noCPT 14.6µM*, HT1080 IDH1KD tx 0.8% and KB-V1 cytotox inactive.
`O=S(=O)(c1ccc(S(=O)(=O)N(Cc2cccs2)CC2CCCO2)cc1)N1CCCCC1` (centres undefined) gave HT1080-NT tox 3.8%, TDP1 cell CPT -25.8%, KB-3-1 cytotox inactive, TDP1 cell noCPT inconclusive, HT1080 IDH1KD tx -9.0% and KB-V1 cytotox 7.31µM*.
Cc1cc(C)c(NC(=O)CSc2ccc(-c3sc(-c4ccccc4)nc3C)nn2)c(C)c1 was read as TDP1 cell CPT 23.1µM*, KB-3-1 cytotox inactive, TDP1 cell noCPT 14.6µM* and KB-V1 cytotox inactive.
CSc1ncccc1C(=O)N1CCOc2ccc(C(C)(O)CCn3cccn3)cc2C1 (centres undefined) was read as TDP1 cell CPT 0.9% and TDP1 cell noCPT -1.5%.
COc1ccc(CCNC(=O)c2cc(-c3ccc(C)cc3)nc3n[nH]c(-c4ccc(F)cc4)c23)cc1OC was read as TDP1 cell CPT -16.2%, KB-3-1 cytotox inactive, TDP1 cell noCPT -22.7% and KB-V1 cytotox inactive.
